Several values for one entry are separate records, joined by “and”; a condition that tells them apart may be missing. Identical values can stand only once. Records with an inconclusive call do not appear. Some compounds were tested as several samples or in several runs, with calls that do not always agree. Activity calls are given as the source filed them. Unless noted, calls come from the whole dose curve; as a rule, active = well fitted curve in the direction sought with a large enough effect in the repeat runs; inconclusive = weak or mixed curves; inactive = no such curve, though single readings can be large; an effect the other way counts as inactive or inconclusive.

A short description of experiment [1]: qHTS assay to identify aromatase inhibitors - cell viability counter screen (AID 743084).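 Note: cells stimulated with testosterone during compound exposure; nearly all actives have a fitted effect of over 55% in size.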 Note: potency is the fitted concentration of half-maximal effect.
For experiment [2], the target named is Aryl hydrocarbon receptor (Homo sapiens) (UniProt P35869). Briefly: qHTS assay to identify small molecule that activate the aryl hydrocarbon receptor (AhR) signaling pathway (AID 743085).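 For activation: HG2L7.5c1 human HepG2 liver cells with stably integrated DRE-driven firefly reporter; series mostly up to about 70 µM.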 Note: nearly all actives have a fitted effect of over 15% in size. Note: potency is the fitted concentration of half-maximal effect. In a few lines:
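Steps: seed HepG2-AhR-luc cells; allow 5 h at 37C; pin-transfer test compound or vehicle; incubate 24 h at 37C; add viability dye (30 min, 37C) and read fluorescence; add luciferase substrate (30 min, RT) and read luminescence.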
For orientation: Quantitative high-throughput screening tests each substance at several concentrations.

A short description of experiment [3]: qHTS assay to identify small molecule that activate the aryl hydrocarbon receptor (AhR) signaling pathway - cell viability counter screen (AID 743086). Note: nearly all actives have a fitted effect of over 45% in size. Note: potency is the fitted concentration of half-maximal effect. Put shortly: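 HepG2-AhR-luc (HG2L7.5c1) cells, 4000/well, were preincubated 5 h at 37C, exposed to compound in qHTS format for 24 hr at 37C, then given CellTiter-Fluor for 30 min; viability was read as fluorescence in the reporter wells.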

For experiment [4], the target named is Peroxisome proliferator-activated receptor gamma (Homo sapiens) (UniProt P37231). Kind of experiment: qHTS assay to identify small molecule agonists of the peroxisome proliferator-activated receptor gamma (PPARg) signaling pathway (AID 743094; active = well fitted activation curve with a large enough effect in the signal ratio in the repeat runs, not every such curve was filed as active; the % refers to the signal ratio). Put shortly:
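Agonism was assessed in a beta-lactamase reporter system, HEK293H cells with a stably integrated UAS-bla construct under PPARg control; the 17 h treatment at 37C preceded a 1 h room-temperature FRET substrate read.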

Experiment [5] can be described thus: qHTS assay to identify small molecule antagonists of the peroxisome proliferator-activated receptor gamma (PPARg) signaling pathway - cell viability counter screen (AID 743194). Note: nearly all actives have a fitted effect of over 55% in size. Note: potency is the fitted concentration of half-maximal effect. In a few lines:
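PPARg-UAS-bla HEK293H cells were plated, rested 5 h at 37 C, then treated with compounds plus rosiglitazone (50 nM final) for 17 h at 37 C; viability was then read by CellTiter-Glo luminescence after 30 min at room temperature.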

Experiment [6] can be described thus: qHTS assay for small molecule agonists of the antioxidant response element (ARE) signaling pathway - cell viability counter screen (AID 743203; calls by dose curve; note: nearly all actives have a fitted effect of over 55% in size; note: potency is the fitted concentration of half-maximal effect). In a few lines:
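ATP content via CellTiter-Glo luminescence served as the viability measure. Cells: ARE-bla HepG2, 2,000 per well. Exposure: 16 hrs, 37C/5% CO2.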

The nature of experiment [7]: qHTS assay for small molecule activators of the heat shock response signaling pathway - cell viability counter screen (AID 743209). Note: nearly all actives have a fitted effect of over 50% in size. Note: potency is the fitted concentration of half-maximal effect. Put shortly:
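Compounds dissolved in DMSO were added to overnight-plated HSE-bla HeLa cells and left 5 h at 37 C. Cell viability was quantified by luminescence using CellTiter-Glo.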

In experiment [8] the target is Peroxisome proliferator-activated receptor delta (Homo sapiens) (UniProt Q03181). Kind of experiment: qHTS assay to identify small molecule agonists of the peroxisome proliferator-activated receptor delta (PPARd) signaling pathway (AID 743212; calls by dose curve). In a few lines:
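Beta-lactamase reporter read by fluorescence (LiveBLAzer B/G FRET, 2 h, room temperature). Test agents, in DMSO, incubated at 37 C with PPARd-bla HEK293H cells.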

Experiment [9] has as its target Bile acid receptor (Homo sapiens) (UniProt Q96RI1). Briefly: qHTS assay to identify small molecule antagonists of the farnesoid-X-receptor (FXR) signaling pathway (AID 743217; active = well fitted inhibition curve with a large enough effect in the signal ratio in the repeat runs, not every such curve was filed as active; the % refers to the signal ratio). In a few lines: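 Test compounds are pin-transferred onto FXR-bla HEK 293T cells, then chenodeoxycholic acid is added at 50 uM final. After 16 h at 37 °C, LiveBLAzer B/G substrate is applied for 2 h at room temperature and fluorescence read.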

Experiment [10] can be described thus: qHTS assay to identify small molecule antagonists of the farnesoid-X-receptor (FXR) signaling pathway - cell viability counter screen (AID 743221; active = well fitted cell-killing curve with a large enough effect in the repeat runs, not every such curve was filed as active; note: nearly all actives have a fitted effect of over 50% in size; note: potency is the fitted concentration of half-maximal effect). Put shortly: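 Quantitative HTS of the Tox21 10K library run in parallel with the beta-lactamase reporter read. HEK 293T cells carrying a UAS-driven bla reporter got compound and 50 uM CDCA (final) for 16 h; ATP-based luminescence followed.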

The nature of experiment [11]: qHTS assay for small molecule activators of the heat shock response signaling pathway (AID 743210; active = well fitted activation curve with a large enough effect in the signal ratio in the repeat runs, with a control signal flat, not every such curve was filed as active; the % refers to the signal ratio; note: series mostly up to about 63 µM). In a few lines:
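Heat shock element–beta-lactamase HeLa reporter cells; qHTS with compounds for 5 h at 37 C; detection by FRET substrate fluorescence after 2.5 h at RT.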

Experiment [12] in a line: qHTS assay to identify small molecule agonists of the peroxisome proliferator-activated receptor delta (PPARd) signaling pathway - cell viability counter screen (AID 743211). Note: nearly all actives have a fitted effect of over 55% in size. Note: potency is the fitted concentration of half-maximal effect. In a few lines:
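Viability of GeneBLAzer PPARd UAS-bla HEK293H cells was assessed after 17 h compound incubation at 37C, using CellTiter-Glo reagent added after the reporter read and luminescence recorded 30 min later.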

Experiment [13] in a line: qHTS assay to identify small molecule antagonists of the peroxisome proliferator-activated receptor delta (PPARd) signaling pathway - cell viability counter screen (AID 743213). Note: nearly all actives have a fitted effect of over 50% in size. Note: potency is the fitted concentration of half-maximal effect. In a few lines:
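PPARd-bla HEK293H cells (3000/well) got compound plus 300 nM L165041 agonist for 17 h at 37 C. Viability in the same wells came from CellTiter-Glo luminescence after 30 min at room temperature.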

Experiment [14] in a line: qHTS assay to identify small molecule agonists of the farnesoid-X-receptor (FXR) signaling pathway - cell viability counter screen (AID 743218). Note: nearly all actives have a fitted effect of over 45% in size. Note: potency is the fitted concentration of half-maximal effect. In a few lines: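 Quantitative HTS counter screen measuring ATP-based viability via CellTiter-Glo luminescence in HEK 293T cells carrying a UAS-driven beta-lactamase reporter, after 16 h compound exposure at 37 C.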
The nature of experiment [15]: qHTS assay for small molecule agonists of the antioxidant response element (ARE) signaling pathway (AID 743202; active = well fitted activation curve with a large enough effect in the signal ratio in the repeat runs, not every such curve was filed as active; the % refers to the signal ratio; note: potency is the fitted concentration of half-maximal effect). Put shortly:
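Following a 16 h, 37 C exposure of reporter HepG2 cells (ARE-driven beta-lactamase, 2,000 cells/well) to compounds, FRET substrate was applied for 2 h at room temperature and fluorescence intensity recorded.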

Experiment [16] addresses Vitamin D3 receptor (Homo sapiens) (UniProt P11473). Kind of experiment: qHTS assay to identify small molecule antagonists of the vitamin D receptor (VDR) signaling pathway (AID 743223; active = well fitted inhibition curve with a large enough effect in the signal ratio in the repeat runs, not every such curve was filed as active; the % refers to the signal ratio; note: potency is the fitted concentration of half-maximal effect). Put shortly:
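Fluorescence from LiveBLAzer B/G FRET substrate, read after 2 h at room temperature, reflects beta-lactamase reporter activity in VDR-bla cells treated 16 h at 37C with compounds and agonist 1alpha,25-dihydroxyvitamin D3 (3 nM final).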

For experiment [17], the target named is Peroxisome proliferator-activated receptor delta (Homo sapiens) (UniProt Q03181). Kind of experiment: qHTS assay to identify small molecule antagonists of the peroxisome proliferator-activated receptor delta (PPARd) signaling pathway (AID 743215; active = well fitted inhibition curve with a large enough effect in the signal ratio in the repeat runs, not every such curve was filed as active; the % refers to the signal ratio;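 note: cells stimulated with agonist L165041 at 300 nM final during compound exposure; series mostly up to about 62 µM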). In a few lines:
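Here, a reporter line (HEK293H, beta-lactamase under a UAS) measures PPARd signaling. Compounds are tested against agonist L165041 at 300 nM final concentration over 17 h at 37 C, with fluorescence read after substrate.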

For experiment [18], the target named is Vitamin D3 receptor (Homo sapiens) (UniProt P11473). Briefly: qHTS assay to identify small molecule agonists of the vitamin D receptor (VDR) signaling pathway (AID 743222; calls by dose curve). Put shortly:
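Tox21 cell reporter format: VDR-bla line, 16 h compound exposure in 5% CO2 at 37C, then fluorescence intensity after 2 h with LiveBLAzer B/G FRET substrate.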

The target in experiment [19] is Bile acid receptor (Homo sapiens) (UniProt Q96RI1). Briefly: qHTS assay to identify small molecule agonists of the farnesoid-X-receptor (FXR) signaling pathway (AID 743220; active = well fitted activation curve with a large enough effect in the signal ratio in the repeat runs, not every such curve was filed as active; the % refers to the signal ratio). In a few lines:
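FXR-UAS-bla HEK 293T cells carrying a UAS-driven beta-lactamase reporter were plated for 5 h at 37C/5% CO2, then exposed to DMSO-dissolved Tox21 10K compounds for 16 h at 37C. A LiveBLAzer B/G FRET substrate was loaded for 2 h at room temperature before fluorescence reading.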

Sequence of Vitamin D3 receptor (Homo sapiens) (P11473 whole entry, looked up): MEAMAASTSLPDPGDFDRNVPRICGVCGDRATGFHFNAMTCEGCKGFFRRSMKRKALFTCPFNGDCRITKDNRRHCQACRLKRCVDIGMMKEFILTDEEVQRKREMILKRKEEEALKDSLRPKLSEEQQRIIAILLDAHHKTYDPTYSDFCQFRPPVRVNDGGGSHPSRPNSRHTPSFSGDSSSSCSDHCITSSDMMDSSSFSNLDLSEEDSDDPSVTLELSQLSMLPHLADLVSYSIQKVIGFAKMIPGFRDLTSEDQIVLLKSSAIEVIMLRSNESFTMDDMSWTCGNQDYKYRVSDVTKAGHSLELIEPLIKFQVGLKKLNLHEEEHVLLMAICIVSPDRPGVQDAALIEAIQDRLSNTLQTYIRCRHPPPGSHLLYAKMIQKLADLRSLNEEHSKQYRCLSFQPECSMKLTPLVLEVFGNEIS
Sequence of Peroxisome proliferator-activated receptor delta (Homo sapiens) (Q03181 whole entry, looked up): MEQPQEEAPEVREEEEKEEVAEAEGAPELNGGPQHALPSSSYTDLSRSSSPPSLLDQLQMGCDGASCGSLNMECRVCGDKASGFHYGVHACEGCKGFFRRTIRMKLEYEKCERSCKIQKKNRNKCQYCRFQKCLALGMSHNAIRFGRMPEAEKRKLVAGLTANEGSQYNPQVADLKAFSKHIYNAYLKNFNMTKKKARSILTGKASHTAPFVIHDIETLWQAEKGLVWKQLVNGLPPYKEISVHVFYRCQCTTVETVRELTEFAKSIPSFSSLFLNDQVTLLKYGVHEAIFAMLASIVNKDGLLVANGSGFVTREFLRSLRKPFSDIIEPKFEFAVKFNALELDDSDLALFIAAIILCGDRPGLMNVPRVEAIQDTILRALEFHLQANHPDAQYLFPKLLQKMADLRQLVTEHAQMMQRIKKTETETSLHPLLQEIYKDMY
Sequence of Bile acid receptor (Homo sapiens) (Q96RI1 whole entry, looked up): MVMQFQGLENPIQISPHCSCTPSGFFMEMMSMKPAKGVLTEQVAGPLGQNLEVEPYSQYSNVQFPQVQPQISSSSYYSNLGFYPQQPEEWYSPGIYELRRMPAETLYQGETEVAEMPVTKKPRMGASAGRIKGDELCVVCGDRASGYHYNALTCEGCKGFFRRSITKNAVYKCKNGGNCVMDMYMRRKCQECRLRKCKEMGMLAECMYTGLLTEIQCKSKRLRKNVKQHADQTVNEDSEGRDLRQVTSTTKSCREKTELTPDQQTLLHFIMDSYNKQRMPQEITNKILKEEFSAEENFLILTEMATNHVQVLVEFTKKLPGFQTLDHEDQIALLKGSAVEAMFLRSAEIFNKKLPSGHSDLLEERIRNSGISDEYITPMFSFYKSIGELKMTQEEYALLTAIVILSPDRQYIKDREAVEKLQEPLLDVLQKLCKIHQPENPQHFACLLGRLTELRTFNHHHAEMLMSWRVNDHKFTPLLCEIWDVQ
Sequence of Aryl hydrocarbon receptor (Homo sapiens) (P35869 whole entry, looked up): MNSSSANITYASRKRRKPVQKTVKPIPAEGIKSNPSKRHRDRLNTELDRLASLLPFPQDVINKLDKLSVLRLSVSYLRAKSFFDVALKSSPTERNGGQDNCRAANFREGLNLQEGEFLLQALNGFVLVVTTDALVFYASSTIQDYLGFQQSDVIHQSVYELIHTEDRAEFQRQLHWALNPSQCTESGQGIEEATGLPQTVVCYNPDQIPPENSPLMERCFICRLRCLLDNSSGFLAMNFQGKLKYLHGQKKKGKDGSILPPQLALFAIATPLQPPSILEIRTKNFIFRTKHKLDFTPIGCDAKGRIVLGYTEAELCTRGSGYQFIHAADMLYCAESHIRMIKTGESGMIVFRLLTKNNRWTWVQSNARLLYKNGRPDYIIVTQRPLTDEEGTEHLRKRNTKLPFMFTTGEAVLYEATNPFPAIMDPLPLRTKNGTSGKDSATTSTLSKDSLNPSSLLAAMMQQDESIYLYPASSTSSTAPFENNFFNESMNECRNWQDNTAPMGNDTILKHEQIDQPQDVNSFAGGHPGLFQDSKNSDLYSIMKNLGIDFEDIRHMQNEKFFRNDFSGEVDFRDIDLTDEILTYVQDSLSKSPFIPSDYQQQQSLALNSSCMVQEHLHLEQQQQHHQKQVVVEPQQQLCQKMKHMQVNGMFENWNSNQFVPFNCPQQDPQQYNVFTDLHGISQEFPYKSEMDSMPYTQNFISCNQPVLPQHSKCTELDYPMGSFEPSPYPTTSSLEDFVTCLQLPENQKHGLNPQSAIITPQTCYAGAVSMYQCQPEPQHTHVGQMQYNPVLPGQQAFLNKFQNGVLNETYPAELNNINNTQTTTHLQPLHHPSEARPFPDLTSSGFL
Sequence of Peroxisome proliferator-activated receptor gamma (Homo sapiens) (P37231 whole entry, looked up): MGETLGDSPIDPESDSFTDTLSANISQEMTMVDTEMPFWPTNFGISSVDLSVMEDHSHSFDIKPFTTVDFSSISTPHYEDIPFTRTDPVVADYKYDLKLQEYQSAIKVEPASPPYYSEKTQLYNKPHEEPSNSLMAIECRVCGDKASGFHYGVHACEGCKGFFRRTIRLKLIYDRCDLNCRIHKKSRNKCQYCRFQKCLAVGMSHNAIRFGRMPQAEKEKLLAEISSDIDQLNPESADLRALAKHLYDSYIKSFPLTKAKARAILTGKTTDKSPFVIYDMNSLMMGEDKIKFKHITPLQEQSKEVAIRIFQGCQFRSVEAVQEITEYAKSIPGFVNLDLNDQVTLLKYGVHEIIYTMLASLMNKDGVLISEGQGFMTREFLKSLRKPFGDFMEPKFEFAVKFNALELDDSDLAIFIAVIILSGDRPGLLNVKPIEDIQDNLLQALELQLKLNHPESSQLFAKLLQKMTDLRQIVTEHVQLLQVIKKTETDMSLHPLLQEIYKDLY

On to `O=C(O)c1cc(O)c2ccccc2c1O`, for which the Potency in experiment [1] is 15.4 µM (active); in experiment [2], 4.86 µM (active); in [3] it was 54.5 µM (active); in experiment [5], 49 µM (active); in experiment [6], 30.6 µM (active); in experiment [7], 21.9 µM (active). The Potency result in [4], in experiment [8], in [9] and in experiment [10] was “inactive” each time.

As for `CC1=CCC(=C(C)C)CC1`, the Potency entry in experiment [1], in experiment [2], in experiment [3], in [4], in experiment [5] and in experiment [6] was “inactive” throughout. Moreover, the Potency result in experiment [7], in [11], in experiment [12], in [13], in experiment [14] and in experiment [10] was “inactive” in each case.

Take `CCOC(=O)Cn1cccc1-c1nc(-c2ccc(OC)cc2)c(-c2ccc(OC)cc2)s1`: the Potency result in [1], in experiment [2], in experiment [3], in experiment [4], in [6] and in experiment [7] was “inactive” each time. Also, the Potency result in experiment [12], in experiment [13], in [10] and in experiment [16] was “inactive” each time. The Potency in experiment [15] was 7.5 µM (active).

As for `C=CCn1c(=O)n(CC=C)c(=O)n(CC=C)c1=O`, the Potency entry in experiment [1], in experiment [2], in experiment [3], in experiment [4], in experiment [15] and in [6] was “inactive” in each case. For the same compound, the Potency entry in [7], in experiment [11], in experiment [12], in experiment [8], in experiment [17] and in experiment [14] was “inactive” in each case. The Potency result in experiment [10], in experiment [18] and in [16] was “inactive” in each case.

Take `CC(=O)Oc1cc2c(s1)CCN(C(C(=O)C1CC1)c1ccccc1F)C2` (configuration not stated): the Potency result in experiment [1], in experiment [2], in experiment [3], in [4], in experiment [15] and in experiment [6] was “inactive” throughout. For the same compound, the Potency result in experiment [7], in experiment [11], in experiment [12], in [8], in experiment [13] and in experiment [17] was “inactive” in each case. The Potency result in [14], in experiment [10] and in [18] was “inactive” throughout.

Take `CCCCC(CC)CN1CN(CC(CC)CCCC)CC(C)(N)C1` (configuration not stated): the Potency entry in [1], in experiment [2], in experiment [3], in experiment [4], in [7] and in experiment [12] was “inactive” in each case. Moreover, the Potency result in [17], in [9], in experiment [14], in experiment [19], in experiment [10] and in [16] was “inactive” in each case. Further, the results for the Potency in [5] and in experiment [6] were 29.8 µM (active) and 18.8 µM (active), respectively.

Regarding `CCCCCCCCCCCCCC[N+](C)(C)Cc1ccccc1`, the Potency result in experiment [1] was “inactive and 24.7 µM (active)”; in [3], 69.6 µM (active); in experiment [5] it was 22.2 µM (active) and 29.8 µM (active); in experiment [6], 69.6 µM (active); in experiment [7], 44.3 µM (active) and 26.6 µM (active); in [12] it was 22.2 µM (active) and 21.1 µM (active). In addition, the Potency in experiment [13] is 22.2 µM (active) and 10.6 µM (active); in [14] it was 23.7 µM (active); in experiment [10] it was 49.7 µM (active); in experiment [16] it was 44.3 µM (active). For the same compound, the Potency entry in experiment [2], in experiment [4], in experiment [9], in experiment [19] and in experiment [18] was “inactive” in each case.

The record behind these values is PubChem BioAssay (Tox21).
